From PubChem BioAssay
Rows were chosen to be rich in hits. Some 4.2% of all compounds tested hit in one or more screens of this group.
SMARCA2 activ – increases SMARCA2 function in MMTV reporter cells | MG213 cells, MMTV-luciferase reporter, dexamethasone, overnight | activation, % at 9.1 µM | actives 1% (n = 370,000); in the data active means activation above about 7.8%
hcDAF-12 act – activates DAF-12 receptor from parasite H. contortus. HEK293 hcDAF-12 lit1-tk-luc reporter, luminescence; 0% DMSO, 100% Δ7-dafachronic acid. activation, % at 6.8 µM. actives 1.4% (n = 370,000). AID 652067;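 active means activation above the mean of all tested compounds plus 3 SD, cut at about 5.5% in these data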
DAX1 StAR inh – blocks DAX1 repression of SF-1 activated StAR promoter | inhibition, % at 6.8 µM | actives 1.1% (n = 370,000) | HEK293T StAR-luciferase reporter, SF-1/DAX-1 repression relief;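 active means inhibition above the mean over all tested compounds plus 3 SD, cut at about 3.6% in these data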;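 further: higher inhibition means more luminescence from relief of DAX-1 repression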
hgDAF-12 ag – activates the H. glycines DAF-12 receptor ligand-binding domain. HEK293 GAL4-hgDAF12 UAS-luciferase reporter, agonist luminescence; normalized to butyrate control. activation, % at 6.8 µM. actives 1.8% (n = 370,000). AID 687014;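 active means activation above a cutoff set at the mean of all screened compounds plus 3 SD, cut at about 10% in these data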
ssDAF12 agonist – S. stercoralis DAF-12 activation, primary screen | HEK293 ssDAF-12/GRIP1 lit1-tk-luc reporter, luminescence; % of 3 µM dafachronic acid response | activation, % at 6.8 µM | actives 1% (n = 370,000) | AID 652126;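 active means activation above the mean over all tested compounds plus 3 SD, cut at about 0.9% in these data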
SMARCA2 act conf – SMARCA2 activation, confirmation screen | shares compounds with SMARCA2 activ | MG213 cells, MMTV-luciferase with dexamethasone, luminescence, overnight; MG213 cells expressing E1A, Rb sequestered; DMSO wells 0%, reference activator 100% | activation, % at 9.1 µM | actives 30% (n = 3,500) | AID 652260;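 active means activation above its plate's cutoff, the mean activation of tested wells plus 3 SD, cut at about 7.9% in these data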
GAL4-VP16 Luc – activates GAL4-VP16 luciferase, flagging SMARCA2 activator hits. activation, % at 9.1 µM. shares compounds with SMARCA2 activ. actives 41% (n = 3,500). HEK293 GAL4-VP16 pG5luc reporter, luciferase luminescence; scaled: DMSO wells 0%, SAHA wells 100%. AID 686939;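 active means activation above the solvent-only control well mean plus 3 SD, averaged across control plates, cut at about 5.2% in these data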
Large screens that a line does not name were inactive (follow-up assays come after a bar, where shown); ! = repeats disagree.

N#Cc1ccc(CSc2nnc3[nH]c(=O)cc(N)n23)cc1	none
CC1CCCCC1NC(=O)C(Cc1ccccc1)NS(=O)(=O)c1cccs1 (stereo unspecified)	SMARCA2 activ 8.7 | SMARCA2 act conf inactive | GAL4-VP16 Luc inactive
Cc1ccccc1NCC(=O)N/N=C/c1ccc[nH]1	none (no result: SMARCA2 activ, DAX1 StAR inh)
COc1cccc(C(=O)O/N=C(\N)c2ccc([N+](=O)[O-])cc2)c1	none
CCOc1ncnc2c1sc1nc(C)cc(C)c12	none
Cc1cc(C(=O)CN2C(=O)c3ccccc3C2=O)c(C)n1Cc1cccs1	none
O=C(CCNC(=O)c1ccccc1Cl)NNC(=O)c1ccccc1O	none
CC(=O)C1=C(S(=O)(=O)c2ccc(C)cc2)CS(=O)(=O)C1	SMARCA2 activ 9.1 | SMARCA2 act conf 15 | GAL4-VP16 Luc inactive
O=[N+]([O-])c1nn(-c2ccccc2)n(O)c1=NCCc1ccccc1	SMARCA2 activ 11 | SMARCA2 act conf inactive | GAL4-VP16 Luc inactive
COc1ccc(-c2nc(-c3ccc(C(=O)O)cc3)no2)cc1	SMARCA2 activ 8.4, hcDAF-12 act 6.9, DAX1 StAR inh 3.9, hgDAF-12 ag 12 | SMARCA2 act conf 8.4 | GAL4-VP16 Luc 15
Cc1ccc2c(c1)N(CC(=O)NCC(C)c1ccccc1)C(=O)c1cccnc1O2 (stereo unspecified)	SMARCA2 activ 12 | SMARCA2 act conf inactive | GAL4-VP16 Luc inactive
Cc1occc1-c1nc(-c2ccncc2)no1	none
CCCNC(=O)c1ccc2c(c1)S(=O)(=O)c1ccccc1C2=O	none
COc1ccccc1NC(=S)N(CCCN(C)C)Cc1cc2cc3c(cc2[nH]c1=O)OCO3	SMARCA2 activ 8.0 | SMARCA2 act conf inactive | GAL4-VP16 Luc inactive
CSc1nc(O)c(C(c2ccc(O)cc2)c2c(O)nc(SC)[nH]c2=O)c(=O)[nH]1	none
CCOC(=O)c1cc2sccc2n1CC(=O)C(C)(C)C	SMARCA2 activ 10 | SMARCA2 act conf inactive | GAL4-VP16 Luc inactive
CN1C/C(=C/c2ccccc2[N+](=O)[O-])C(=O)/C(=C\c2ccccc2[N+](=O)[O-])C1	SMARCA2 activ 26 | SMARCA2 act conf inactive | GAL4-VP16 Luc 5.1
O=C(COc1ccc(Br)cc1Br)NNC(=O)c1cccs1	SMARCA2 activ 10 | SMARCA2 act conf inactive | GAL4-VP16 Luc 8.8
CC(C)N(C)c1ncnc2c1ncn2[C@H]1CN(Cc2ccc(-c3ccccc3)cc2)C[C@@H](CO)O1	none
C=CCc1cc(Cl)ccc1OCCNCCCOC	SMARCA2 activ 11 | SMARCA2 act conf inactive | GAL4-VP16 Luc inactive
Cc1ccc(C(=O)c2cc(C)sc2NC(=O)CN2CCN(C(=O)c3ccco3)CC2)cc1	SMARCA2 activ 8.8 | SMARCA2 act conf inactive | GAL4-VP16 Luc inactive
Cc1c(C)n(CCc2ccccc2)c2ncnc(NCCO)c12	SMARCA2 activ 10 | SMARCA2 act conf 8.4 | GAL4-VP16 Luc 10
CC(=O)c1ccc(/C=C/c2nc3ccccc3n2C)o1	SMARCA2 activ 8.8 | SMARCA2 act conf 23 | GAL4-VP16 Luc 12
CN(C)CCN(C(=O)/C=C/c1cccs1)c1nc2c(F)cc(F)cc2s1	SMARCA2 activ 23 | SMARCA2 act conf 23 | GAL4-VP16 Luc inactive
Cn1c(NC2=NC3(CCCC3)C3=C(CCCC3=O)N2)nc2ccccc21	none (no result: SMARCA2 activ, DAX1 StAR inh)
CCN1CCN(Cc2ccc(NC(=O)c3cc(NC(=O)c4cnnc5ccccc45)cc(OC)c3)cc2C(F)(F)F)CC1	SMARCA2 activ 14! | SMARCA2 act conf 8.7 | GAL4-VP16 Luc inactive
CCc1cc2c(nc1CC)CCCN2S(=O)(=O)c1ccc(F)cc1	none
C=CCCC1CN(Cc2ccc(OC)cc2)S(=O)(=O)c2c(NCc3cc(OC)c(OC)c(OC)c3)cccc2O1 (stereo unspecified)	none
COc1ccc(N(CC(=O)Nc2cc(Cl)ccc2OC)C2=NC3CS(=O)(=O)CC3S2)cc1 (stereo unspecified)	none
O=C(NCCc1c[nH]c2ccccc12)OCc1cn(Cc2ccc(F)c(F)c2)nn1	none
CCNC(=O)N(C)[C@H]1C[C@H]2c3[nH]c4cccc(-c5cccc(F)c5)c4c3CCN2C(=O)[C@H]1[C@H](C)O	none
CCOC(=O)[C@]12CCCC3=C1N(CCC3)C(=O)[C@@H](CC(=O)NCc1ccc(OC)c(OC)c1)C2	SMARCA2 activ 8.0 | SMARCA2 act conf inactive | GAL4-VP16 Luc inactive
COCCCN1CCC2(CCC(c3ccccc3)CC2)C1=O (stereo unspecified)	none
Cc1ccc(-n2c(SCC(=O)Nc3ccc4c(c3)OCCO4)nnc2-c2cccnc2)cc1	none
Brc1ccc(-c2nnc(-c3ccccc3Br)o2)cc1	SMARCA2 activ 8.4 | SMARCA2 act conf inactive | GAL4-VP16 Luc 13
CN(C)c1ccc(NC(N)=S)cc1	none
F[B-](F)(F)COCc1ccccc1C#Cc1ccccc1	SMARCA2 activ 18 | SMARCA2 act conf 17 | GAL4-VP16 Luc inactive
Cc1cc(C)c2cc(C(=O)N3CCC(C(=O)c4ccc(F)cc4)CC3)[nH]c2c1	none
O=C(COc1ccc(Br)cc1)N1CCc2ccccc21	none
CCN(CC)CCCNc1ccc2ncn3c4ccc(O)cc4c(=O)c1c23	SMARCA2 activ 8.1 | SMARCA2 act conf 34 | GAL4-VP16 Luc inactive
CCN(C[C@H]1N[C@@](Cc2ccccc2)(C(=O)OC)[C@H]2C(=O)N(Cc3ccccc3)C(=O)[C@@H]12)C(=O)NC(C)C	SMARCA2 activ 9.2 | SMARCA2 act conf inactive | GAL4-VP16 Luc inactive
ClCc1nnc(-c2cc3c(s2)CCCC3)o1	SMARCA2 activ 11 | SMARCA2 act conf inactive | GAL4-VP16 Luc inactive
Cc1ccc(Nc2nc(C(=O)N3CCC(C(=O)N4CCN(C)CC4)CC3)cs2)cc1	none
O=c1cc2[nH]c3ccccc3c(=O)n2nc1-c1ccccc1	SMARCA2 activ 8.7 | SMARCA2 act conf 9.5 | GAL4-VP16 Luc 6.2
COC(=O)C1CCCN(C(=O)C(Cc2ccc3c(c2)OCO3)NC(C)=O)C1 (stereo unspecified)	SMARCA2 activ 16 | SMARCA2 act conf inactive | GAL4-VP16 Luc inactive
O=C(COc1ccccc1Cl)NCCc1ccc2c(c1)OCCO2	SMARCA2 activ 11 | SMARCA2 act conf inactive | GAL4-VP16 Luc inactive
CCc1c(O)nc(SCC(=O)NC(C)(C)C)n(-c2ccccc2)c1=O	SMARCA2 activ 8.1 | SMARCA2 act conf inactive | GAL4-VP16 Luc inactive
CCCS(=O)(=O)NC(=O)C1(C)CCCN(C(=O)c2ccccc2C(F)(F)F)C1 (stereo unspecified)	SMARCA2 activ 8.1 | SMARCA2 act conf inactive | GAL4-VP16 Luc inactive
